Gal4-VP16 FLuc – inhibits Gal4-VP16 luciferase reporter, ROR gamma counter-screen | Drosophila S2 Gal4-VP16 UAS-luciferase, luminescence, 20 h | Potency, µM (titrated, usually from 53.6 µM), inactives show at the highest dose activity, negative = inhibition, hits mostly inhibitors | actives 3.5% (n = 310,000) | AID 2546;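 also: Gal4-VP16 expression switched on by copper sulfate through the metallothionein promoter; % is scaled to controls: 0 for no effect and ±100 for the full control effect; nearly all actives have a fitted effect of over 50% in size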
ClpP mod – qHTS Assay for Activators of ClpP | ATP-dependent Clp protease proteolytic subunit (Bacillus subtilis (strain 168)), P80244 | purified B. subtilis ClpP, FRET peptide cleavage, 20 min | Potency, µM (series often up to 57.5 µM), inactives show at the top dose activity change, negative = active | actives 1.9% (n = 340,000) | AID 651965, 2013; active = well fitted falling curve with a large enough effect; inconclusive = small, poorly fitted or top-dose-only effect; inactive = no such curve, though single readings can be large or run the other way; also: the source files actives as falling curves though it sought activators and does not explain the sign; nearly all actives have a fitted effect of over 65% in size
Target sequence (P80244 whole entry, looked up): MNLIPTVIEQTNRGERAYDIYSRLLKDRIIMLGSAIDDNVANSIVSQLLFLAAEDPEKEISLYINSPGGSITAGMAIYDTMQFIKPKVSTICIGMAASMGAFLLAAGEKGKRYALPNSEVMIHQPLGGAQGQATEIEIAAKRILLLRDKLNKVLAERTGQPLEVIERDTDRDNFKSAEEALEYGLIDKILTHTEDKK
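FRET quenching reversal measured ClpP activation: 10 microg/mL B. subtilis ClpP at pH 8 with the FRET-FV decapeptide, read at 430 nm after 320 nm excitation. The 20-min minus 0-min signal was scaled between DMSO/no-enzyme wells and ADEP (5.8 microM final).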
Epigenetic reg – epigenetic control regulation, reporter derepression. Potency, µM (highest dose often 53.9 µM), inactives show top-dose GFP activation, usual class: activators. murine LDR cells, GFP reporter derepression, 30 h. actives 0.2% (n = 280,000); also: % of control where 0% means no effect; nearly all actives have a fitted effect of over 60% in size
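Derepression of a silenced CMV-GFP reporter in murine LDR cells is scored by enumerating GFP-positive cells with a laser-scanning microplate cytometer after 30 hours of treatment at 37 C.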
PINK1 modulator – changes PINK1 expression; actives 0.2% (n = 410,000); PINK1 immunofluorescence, high-content cytometry, 24 h; Potency, µM (highest dose often 76.6 µM), without a hit: at the top dose activation (PINK1 increase), hits mostly activators; active = well fitted activation curve with a large enough effect; inconclusive = small, poorly fitted or top-dose-only effect; cell line not stated here; also: % of control where 0% means no effect; nearly all actives have a fitted effect of over 65% in size
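Decision-based qHTS: stable cells, 24 h exposure to five compound concentrations, CCCP as control. Fixed cells stained for PINK1 plus nuclear, mitochondrial and cell markers, cytometer read.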
RORgamma inh – ROR gamma (mouse) transcription inhibition. P51450. Drosophila S2 Gal4-RORgamma UAS-luciferase reporter, 20 h. Potency, µM (highest dose often 53.6 µM), without a hit: at the highest dose activity change, negative = inhibition, usual class: inhibitors. actives 5.4% (n = 310,000). AID 2551; also: % is scaled to controls: 0 for no effect and ±100 for the full control effect; nearly all actives have a fitted effect of over 60% in size
Target sequence (P51450 whole entry, looked up, the tested form may be a part): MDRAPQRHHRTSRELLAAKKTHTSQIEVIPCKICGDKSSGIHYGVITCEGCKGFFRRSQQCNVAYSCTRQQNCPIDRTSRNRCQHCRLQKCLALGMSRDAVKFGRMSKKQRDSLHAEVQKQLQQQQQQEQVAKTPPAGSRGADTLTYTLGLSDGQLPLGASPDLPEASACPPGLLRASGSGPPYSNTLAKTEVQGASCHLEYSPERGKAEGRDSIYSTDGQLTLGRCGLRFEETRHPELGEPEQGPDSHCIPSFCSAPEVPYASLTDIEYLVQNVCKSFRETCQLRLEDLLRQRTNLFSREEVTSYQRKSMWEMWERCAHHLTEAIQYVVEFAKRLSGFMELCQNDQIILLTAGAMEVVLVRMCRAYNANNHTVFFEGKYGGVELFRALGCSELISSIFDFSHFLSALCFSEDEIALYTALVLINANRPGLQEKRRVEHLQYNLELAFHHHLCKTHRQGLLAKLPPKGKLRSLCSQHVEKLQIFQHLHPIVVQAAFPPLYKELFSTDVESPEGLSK
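Using a luciferase readout, inhibitors were identified by reduced reporter activity in Drosophila cells coexpressing a copper-inducible Gal4–ROR gamma fusion and UAS-driven Photinus luciferase, incubated 20 hr after 700 uM copper sulfate.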
Sfp inh – blocks B. subtilis Sfp PPTase activity. Potency, µM, without a hit: largest response in the series, negative = inhibition, usual class: inhibitors. Biochemical Sfp PPTase activity, qHTS. actives 3.5% (n = 310,000). AID 1490;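 also: the enzyme is Sfp with the accession as filed and its product quenches rhodamine fluorescence; 0% = enzyme reaction without inhibitor and -100% = no enzyme wells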
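Step 1, compound plus 15 nM Sfp-PPTase, 15 min, room temperature. Step 2, add rhodamine-CoA (5 uM) and BHQ-2-YbbR (12.5 uM). Step 3, read 525/598 nm fluorescence at 0 and 30 min.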
The depositor's hits bear a star; ? = inconclusive; / = no result shown; [ ] = another dose, or the depositor's remark. In the library only some 8.1% were active in any assay of this set; here they are far more common. Unless noted, calls follow the shape of the dose curve; as a rule, active = well fitted curve in the direction sought with a large enough effect; inconclusive = small, poorly fitted or top-dose-only effect, or another doubt; inactive = no such curve, though single readings can be large; an effect the other way counts as inactive or inconclusive. Potency is read from the fitted curve at half-maximal effect.

SMILES	Gal4-VP16 FLuc	ClpP mod	Epigenetic reg	PINK1 modulator	RORgamma inh	Sfp inh
Nn1cnnc1N/N=C/c1ccc(Cl)cc1Cl	-9.0%	-0.7%	/	2.6%	-18.8%	56.2µM*
CCOC(=O)N1CCN(C(=O)CCCCn2c(=S)[nH]c3ccsc3c2=O)CC1	-26.6%	/	-1.7%	-1.0%	?	79.4µM*
O=C(NC(=S)Nc1cccnc1)c1cccc(Br)c1	?	/	/	-0.6%	?	1.9%
O=C(CNC(=O)c1ccc(Cl)cc1)N/N=C/C=C/c1ccccc1	-26.0%	/	-1.0%	4.8%	-31.4%	10.9%
NCCCCCC(=O)N/N=C/c1coc2ccccc2c1=O	1.9%	17.8µM*	-0.3%	-0.3%	14.2%	-9.5%
CCCSc1nc(=S)n(Cc2ccccc2)c(C)c1C(C)=O	?	/	-0.4%	3.2%	14.1µM*	-2.7%
COc1ccc(OC)c(NC(=O)CN(Cc2ccc(F)cc2)C2CCCCC2)c1	17.8µM*	/	/	11.9%	?	5.4%
Cc1ccc(S(=O)(=O)N(C)C)cc1NC(=O)c1cc(-c2ccco2)nc2ccccc12	-26.4%	28.2µM*	/	3.1%	-41.9%	-6.4%
COc1cccc(CN(C)C(=O)c2cc(COc3c(F)cccc3F)on2)c1	-17.6%	/	1.2%	-1.6%	17.0%	-15.1%
Cn1cc(CN(Cc2ccccn2)C[C@@H]2CCC(=O)N2)c(-c2ccccc2F)n1	-12.6%	-3.9%	1.6%	-0.3%	-10.0%	79.4µM*
CCCNC(=S)N1CCN(C(c2ccccc2)c2ccccc2)CC1	17.8µM*	0.9%	-0.8%	1.9%	11.2µM*	-9.5%
CNC(=O)N(O)C1N(/N=C/c2ccc(N(C)C)cc2)C(=S)SC1(C)C (stereo not drawn)	7.2%	-4.8%	/	0.2%	10.0%	-1.9%
CN(C)c1oc(-c2ccccc2)nc1C#N	0.0%	?	1.4%	-3.3%[38.3 µM]	9.7%	16.8%
CC(=O)Nc1cccc(/C(C)=N/NC(N)=S)c1	10.8%	/	-0.5%	-1.1%	?	35.5µM*
CCCN1CCN(C(=O)Cn2c(-c3cccs3)cc3ccccc32)CC1	/	31.6µM*	-0.4%	2.5%	/	/
CC(C)(C)c1ccc(C(=O)Nc2ccc(CC(=O)O)cc2)o1	0.794µM*	0.1%	-0.1%	4.3%[38.3 µM]	0.794µM*	14.7%
FC(F)(F)c1cc(NC(=S)Nc2ccc3ccccc3c2)cc(C(F)(F)F)c1	14.1µM*	/	-1.1%	/	?	-2.3%
COc1ccc2c(c1)C(=O)[C@@H](OC(=O)NC1CCCC1)[C@H](c1ccc(OC)c(Br)c1)O2	-3.8%	/	0.0%	/	-24.8%	-5.1%
Cc1cc(C)c(C#N)c(SCC(=O)c2cccs2)n1	-5.0%	-0.5%	?	11.0%	38.1%	11.8%
Cc1cccc(-n2c(C)cc(C=C3C(=O)c4ccccc4C3=O)c2C)c1	2.6%	-2.5%	14.0%	/	-18.8%	-24.0%
Cc1ccc(C(CCN(Cc2ccccc2)C(=O)c2ccco2)c2ccco2)cc1 (stereo not drawn)	9.0%	/	-2.7%	1.7%	-43.5%	39.8µM*
CCOC(=O)c1cc(OC(=O)c2cccc(Cl)c2)n(-c2ccccc2)n1	/	-4.3%	1.0%	0.3%	/	/
COc1ccccc1-n1c(SC)nc2c(sc(=S)n2-c2ccccc2)c1=O	-6.4%	/	/	3.5%	-16.8%	16.6%
CCOC(=O)c1cc([N+](=O)[O-])c([N+](=O)[O-])cc1NC(C)=O	3.16µM*	?	0.1%	-3.6%	5.01µM*	-10.7%
CCn1nnc(NC(=O)c2ccc(-c3ccc(Cl)cc3)o2)n1	-13.9%	11.2µM*	0.0%	-1.4%	?	?
SMILES	Gal4-VP16 FLuc	ClpP mod	Epigenetic reg	PINK1 modulator	RORgamma inh	Sfp inh
COC(=O)[C@H](CCCN=C(N)N)NC(=O)CCCc1c(-c2ccccc2)[nH]c2c(F)cc(F)cc12	-8.8%	/	2.2%	/	1.7%	?
CCNc1nc(NCC)nc(NC(N)=S)n1	-18.6%	28.2µM*	-0.6%	1.0%	6.9%	-7.3%
O=C(CNS(=O)(=O)c1cccs1)N1CCN(c2ccccc2F)CC1	11.3%	-0.3%	-1.0%	1.3%	9.0%	9.7%
CCN(CC)CCNC(=O)c1nn(C)c2c1CS(=O)(=O)c1ccccc1-2	/	-22.4%	0.0%	0.2%	/	/
Cc1ccc2c(c1)C1CN(C)CCC1N2C(=S)NC(=O)c1ccc(Cl)cc1Cl (stereo not drawn)	0.891µM*	3.9%	0.0%	-0.5%	0.282µM*	13.2%
CSc1ncccc1C(=O)NCC1Cc2cc(-c3cnccn3)cc(Cl)c2O1 (stereo not drawn)	/	/	/	0.2%	/	/
Cn1c(N2CCOCC2)c(/C=N/OC(=O)c2cccnc2Cl)c2ccccc21	0.2%[10 µM]	/	1.3%	0.1%	-7.2%	22.4µM*
CCOc1ccccc1NC(=S)N1CCN(c2ccc(O)cc2)CC1	16.7%	1.8%	/	0.6%	-14.5%	-19.1%
Cc1cc(C)c2c(n1)NCCC2	/	4.1%	/	/	/	/
CCn1c(C)nc2cc(C(=O)N/N=C(\C)c3ccc(OC)cc3O)ccc21	2.82µM*	/	-1.4%	-0.7%	1µM*	29.7%
COc1cccc(N=NC2C(=O)N(C(N)=S)N=C2C)c1 (stereo not drawn)	/	/	/	0.4%	/	/
O=[N+]([O-])c1ccc2[nH]ccc2c1	/	-0.2%	/	/	/	/
O=C(Nc1nc(-c2ccccn2)cs1)C1COc2ccccc2O1 (stereo not drawn)	0.199µM*	-5.8%	-1.9%	0.9%	0.891µM*	18.3%
Cc1ccccc1NC(=S)NCc1ccc2c(c1)OCO2	10µM*	1.3%	0.8%	0.1%	2.51µM*	-12.8%
Cn1c(SCCOc2ccccc2)nnc1-c1ccc(NC(=O)CCc2ccccc2)cc1	/	6.6%	/	-0.3%	/	/
C=CCNC(=O)/C(C#N)=C/c1ccc(OS(=O)(=O)c2ccc(C)cc2)c(OC)c1	?	-15.8%	?	-3.8%	11.2µM*	-1.5%
NCC(O)COCCC12CC3CC(CC(C3)C1)C2 (stereo not drawn)	-11.3%	-0.1%	-1.0%	0.7%	-25.5%	?
N/C(=N\OC(=O)COc1ccccc1Cl)c1ccccn1	?	14.1µM*	-6.4%	3.2%	?	-58.1%
COC(=O)c1ccc(C(=O)OC)c(NC(=O)c2cnn3c(C(F)F)cc(-c4ccccc4)nc23)c1	/	-0.1%	-2.2%	0.2%	/	/

Screens from PubChem.
